The campaign covered roughly 5,500 compounds. About 2,000 (36%) were called active. About 18% were inconclusive and are not listed. Cut-off read from the data, not from the text of the source: active = normalized growth mostly below about 0.91 (no sharp cut-off); inconclusive = no clear call, values can overlap the other calls; inactive = mostly above about 0.92. Some of the results follow.
Experiment: chemical genetic growth profiling, strain panel (AID 1159580);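 note: tested at 20 µM; growth read once vehicle control cultures reached saturation at 30 °C; 1 = growth at the plate median or of vehicle wells; lower values mean less growth of the strain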
Conditions: S. cerevisiae deletion strains, growth OD
[1] = locus YAL013W, strain DEP1, active compounds read low
[2] = locus YBR229C, strain ROT2, active compounds read low
[3] = locus YDL101C, strain DUN1, active compounds read low
[4] = locus YDL134C, strain PPH21, active compounds read low
[5] = locus YDR150W, strain NUM1, active compounds read low
[6] = locus YEL061C, strain CIN8, active compounds read low
[7] = locus YGR078C, strain PAC10, active compounds read low
[8] = locus YGR229C, strain SMI1, active compounds read low
[9] = locus YHR030C, strain SLT2, active compounds read low
[10] = locus YHR087W, strain rtc3, active compounds read low
[11] = locus YJR043C, strain POL32, active compounds read low
[12] = locus YJR075W, strain HOC1, active compounds read low
[13] = locus YLR039C, strain RIC1, active compounds read low
[14] = locus YLR058C, strain SHM2 (second series), active compounds read low
[15] = locus YLR085C, strain ARP6, active compounds read low
[16] = locus YLR262C, strain YPT6, active compounds read low
[17] = locus YML094W, strain GIM5, active compounds read low
[18] = locus YMR219W, strain ESC1, active compounds read low
[19] = locus YMR263W, strain SAP30, active compounds read low
[20] = locus YMR307W, strain GAS1, active compounds read low
[21] = locus YNL153C, strain GIM3, active compounds read low
[22] = locus YNL298W, strain CLA4 (second series), active compounds read low
[23] = locus YNL322C, strain KRE1, active compounds read low
[24] = locus YNR030W, strain Alg12, active compounds read low
[25] = locus YOL006C, strain TOP1, active compounds read low
[26] = locus YPL055C, strain LGE1, active compounds read low
[27] = locus YPL241C, strain CIN2, active compounds read low
[28] = locus YPR135W, strain CTF4, active compounds read low

Measured: normalized growth

S=c1nc(-c2ccccc2)[nH][nH]1
inactive: [1] 0.997 | [2] 1.01 | [3] 1.02 | [4] 0.979 | [5] 1.01 | [6] 0.992 | [7] 0.988 | [8] 0.994 | [9] 1.06 | [10] 1.01 | [11] 0.99 | [12] 0.982 | locus YKL190W, strain CNB1, active compounds read low 0.982 | [13] 1.02 | [14] 0.999 | [15] 1.03 | [16] 0.991 | [17] 1.11 | [18] 0.999 | [19] 0.998 | [20] 1.08 | locus YNL128W, strain TEP1, active compounds read low 0.985 | [21] 0.998 | [22] 0.992 | [23] 1 | [24] 1.01 | [25] 1.06 | [26] 1.03 | [27] 1.01 | [28] 1.02

CCOC(=O)C(O)(c1ccc(NC(=O)Nc2ccc(Cl)cc2)cc1)C(F)(F)F (centres undefined)
inactive: locus YAR019C, strain CDC15, active compounds read low 0.993 | locus YBL105C, strain PKC1, active compounds read low 0.985 | locus YBR135W, strain CKS1, active compounds read low 0.997 | locus YBR136W, strain MEC1, active compounds read low 0.985 | locus YBR160W, strain CDC28, active compounds read low 0.99 | locus YDL017W, strain CDC7, active compounds read low 0.989 | locus YDL028C, strain MPS1, active compounds read low 0.987 | [3] 0.982 | locus YDL108W, strain KIN28, active compounds read low 0.986 | locus YDL132W, strain cdc53, active compounds read low 0.993 | locus YDL214C, strain PRR2, active compounds read low 1.03 | locus YDR052C, strain DBF4, active compounds read low 0.984 | locus YDR054C, strain cdc34, active compounds read low 0.986 | locus YDR226W, strain ADK1, active compounds read low 0.993 | locus YDR477W, strain SNF1, active compounds read low 1.01 | locus YER123W, strain YCK3, active compounds read low 1.01 | locus YER133W, strain GLC7, active compounds read low 1 | locus YFL009W, strain cdc4, active compounds read low 0.997 | locus YFL029C, strain CAK1, active compounds read low 0.99 | locus YFR003C, strain YPI1, active compounds read low 0.988 | locus YFR019W, strain FAB1, active compounds read low 0.988 | locus YFR028C, strain CDC14, active compounds read low 0.992 | locus YGR040W, strain KSS1, active compounds read low 0.999 | locus YGR052W, strain FMP48, active compounds read low 0.991 | locus YGR092W, strain DBF2, active compounds read low 0.924 | [9] 1.06 | locus YHR079C, strain IRE1, active compounds read low 1.04 | locus YHR082C, strain KSP1, active compounds read low 1.05 | locus YHR205W, strain SCH9, active compounds read low 0.935 | locus YIL147C, strain SLN1, active compounds read low 0.981 | locus YJL095W, strain BCK1, active compounds read low 0.915 | locus YJL128C, strain PBS2, active compounds read low 0.956 | locus YJL157C, strain FAR1, active compounds read low 1 | locus YJR016C, strain ILV3, active compounds read low 0.994 | locus YJR066W, strain TOR1 (second series), active compounds read low 0.977 | locus YJR066W, strain TOR1, active compounds read low 1.03 | locus YKL048C, strain ELM1, active compounds read low 1.01 | locus YKL067W, strain YNK1, active compounds read low 0.994 | locus YKL101W, strain HSL1, active compounds read low 0.975 | locus YKL193C, strain SDS22, active compounds read low 0.987 | locus YKL203C, strain TOR2, active compounds read low 1.04 | locus YLR113W, strain HOG1, active compounds read low 0.963 | locus YLR133W, strain CKI1, active compounds read low 1.01 | locus YLR403W, strain SFP1, active compounds read low 0.973 | locus YML070W, strain DAK1, active compounds read low 0.992 | locus YMR001C, strain CDC5, active compounds read low 0.983 | locus YMR205C, strain PFK2 (second series), active compounds read low 0.991 | locus YMR277W, strain FCP1, active compounds read low 0.999 | locus YNL006W, strain LST8, active compounds read low 1.01 | locus YNL020C, strain ARK1, active compounds read low 1 | locus YNL161W, strain CBK1, active compounds read low 0.998 | locus YNL183C, strain NPR1, active compounds read low 1.01 | locus YNL207W, strain RIO2, active compounds read low 0.983 | locus YNL222W, strain SSU72, active compounds read low 0.979 | locus YNL307C, strain MCK1 (second series), active compounds read low 0.924 | locus YOL078W, strain AVO1, active compounds read low 0.982 | locus YOL136C, strain PFK27, active compounds read low 0.992 | locus YOR061W, strain CKA2, active compounds read low 1 | locus YOR119C, strain RIO1, active compounds read low 1.08 | locus YOR231W, strain MKK1, active compounds read low 0.986 | locus YOR329C, strain SCD5, active compounds read low 0.992 | locus YPL031C, strain PHO85, active compounds read low 0.987 | locus YPL153C, strain RAD53, active compounds read low 1.03 | locus YPL204W, strain HRR25, active compounds read low 1 | locus YPL209C, strain IPL1, active compounds read low 0.996 | locus YPL256C, strain CLN2, active compounds read low 1.11 | locus YPR025C, strain CCL1, active compounds read low 0.99 | locus YPR106W, strain ISR1, active compounds read low 0.992 | locus YPR111W, strain DBF20, active compounds read low 0.986 | strain NNK1, active compounds read low 0.998 | strain TSCII, active compounds read low 0.993

CCOC(=N)c1ccc(F)c(Cl)c1
inactive: [1] 1.01 | [2] 0.995 | [3] 0.992 | [4] 1.02 | [5] 1.01 | [6] 1.01 | [7] 1.02 | [8] 1.02 | [9] 1.02 | [10] 0.995 | [11] 1.02 | [12] 1.01 | [13] 1.07 | [14] 1.01 | [15] 1.02 | [16] 1.06 | [17] 0.981 | [18] 1.02 | [19] 1.06 | [20] 1.07 | [21] 0.999 | [22] 1.06 | [23] 1.01 | [24] 1.01 | [25] 1.06 | [26] 1.02 | [27] 0.923 | [28] 1.05

Source: PubChem BioAssay AID1159580 (chemical genetic matrix, 2015)
